# A selection: hits, their analogues and other compounds. The true share with any hit is near 2.3%.
# FBPA coupling cs: qHTS Assay for Inhibitors of Fructose-1,6-bisphosphate Aldolase from Giardia Lamblia: Coupling assay counterscreen; coupling enzyme system counterscreen, AmpLite Red fluorescence; activity change, negative = inhibition, % at 58.2 µM, hits read low; 290,000 compounds, 0.67% hits; in the data active = activity change below about -30%
#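 Compounds tested against the coupling enzymes alone at 57.5 uM final; readout was AmpLite Red fluorescence (525/598 nm) after 20 min at RT.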
# USP1 inh: Inhibitors of USP1/UAF1: Primary Screen. Ubiquitin carboxyl-terminal hydrolase 1 (Homo sapiens), O94782. recombinant USP1/UAF1, Ub-Rhodamine cleavage fluorescence. Potency, µM (doses to about 57.1 µM), for inactives: at the top dose activity change, negative = inhibition, hits mostly inhibitors. 390,000 compounds, 0.23% hits; also: potency is read from the fitted curve at half-maximal effect; nearly all actives have a fitted effect of over 60% in size
#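 High-throughput fluorogenic screen: 1nM USP1/UAF1 complex, Ub-Rho substrate 150nM final, 50mM HEPES pH 7.8 with 0.5mM EDTA, 0.1 mg/ml BSA, 1mM TCEP and 0.01% Tween-20.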
# Tau fluor counter: Counterscreen qHTS for Inhibitors of Tau Fibril Formation, Fluorescence Polarization. tau K18 P301L Alexa594 fluorescence, heparin fibrillization. Potency, µM (top dose mostly 57.7 µM), for inactives: at the highest dose activity change, negative = decrease. 280,000 compounds, 0.93% hits; also: potency is read from the fitted curve at half-maximal effect; nearly all actives have a fitted effect of over 55% in size
#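 Human tau K18 P301L (15 uM unlabeled, 0.24 uM Alexa 594-labeled) in 100 mM sodium acetate pH 7 with 20 uM heparin, 6 hr at 37 C. ThT 30 uM added, 1 hr ambient; Alexa 594 FP and total fluorescence read at 555/632 nm.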
# Tau ThT inhib: qHTS for Inhibitors of Tau Fibril Formation, Thioflavin T Binding; Microtubule-associated protein tau (Homo sapiens), P10636; recombinant tau K18 P301L (four-repeat tau fragment), heparin-induced fibrillization, ThT fluorescence; Potency, µM (highest dose often 57.4 µM), for the others: at the top dose activity, negative = inhibition, hits mostly inhibitors; 270,000 compounds, 2.1% hits; also: potency is read from the fitted curve at half-maximal effect; nearly all actives have a fitted effect of over 55% in size
# Target sequence (P10636 561-689 P618L limits assumed): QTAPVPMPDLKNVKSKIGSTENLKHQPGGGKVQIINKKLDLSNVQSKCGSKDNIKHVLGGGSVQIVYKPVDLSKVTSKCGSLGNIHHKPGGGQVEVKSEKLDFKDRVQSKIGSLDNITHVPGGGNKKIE
#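 Heparin-induced (20 uM) aggregation of recombinant human K18 P301L tau, 15 uM unlabeled with 0.24 uM labeled, pH 7 acetate buffer, 6 hr at 37 C with compound. Fibrils quantified by 30 uM ThT fluorescence after 1 hr ambient incubation.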
# Tau fibril FP: qHTS for Inhibitors of Tau Fibril Formation, Fluorescence Polarization | K18 P301L tau heparin fibrillization, Alexa594 FP, 6 h | Potency, µM (highest dose often 57.7 µM), for the others: at the highest dose activity, negative = inhibition, hits mostly inhibitors | 280,000 compounds, 0.39% hits; also: potency is read from the fitted curve at half-maximal effect; nearly all actives have a fitted effect of over 55% in size
#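 Steps: dispense K18 P301L tau (15 uM plus 0.24 uM Alexa 594 tracer, final) in pH 7 sodium acetate; add compound; add heparin (20 uM final); incubate 6 hr, 37 C; add ThT (30 uM final); after 1 hr ambient, read FP.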
# * marks the source's active call; other numbers are inactive results; ? = inconclusive; . = no result shown; ! = not confirmed by another sample; [ ] = another dose, or the depositor's remark. Unless noted, calls follow the shape of the dose curve; as a rule, active = well fitted curve in the direction sought with a large enough effect; inconclusive = small, poorly fitted or top-dose-only effect, or another doubt; inactive = no such curve, though single readings can be large; an effect the other way counts as inactive or inconclusive. % is scaled to controls: 0 for no effect and ±100 for the full control effect.
SMILES,FBPA coupling cs,USP1 inh,Tau fluor counter,Tau ThT inhib,Tau fibril FP
COC(=O)c1cc(NC(=O)c2cc(-c3ccc(Cl)cc3)oc2C(F)(F)F)ccc1N1CCOCC1,0,-18%,?,.,-1%
O=C(COC(=O)c1ccco1)NCc1ccc(F)cc1,0,-20%,-3%,-3%,-3%
O=C(CSc1nc2ccccc2c(=O)n1-c1ccc(F)cc1F)c1c[nH]c2ccccc12,1,-3%,?,?,28µM*
CCOC(=O)c1c(NC(=O)COc2ccc(Br)cc2)sc2c1CCCC2,.,-25%,1%,2%,-7%
COc1ccc(Nc2nc(-c3ccc(C)cc3)nc3ccccc23)c(OC)c1,.,-7%,7.9µM*[quencher],?,-1%
CN(C)S(=O)(=O)c1cc(NC(=O)CSc2cccc[n+]2[O-])ccc1Cl,.,-13%,.,.,.
Cc1cccc(/C=C/C(=O)c2ccc(N3CCOCC3)cc2)c1,2,.,-14%,?,-1%
CC(=O)C1=C(S(=O)(=O)c2ccc(C)cc2)CS(=O)(=O)C1,4,-23%,-20%,25µM*,28µM*
O=C(NCCOc1ccccc1)[C@@H]1CCCN1C(=O)c1cccs1,.,4%,.,.,.
O=C(NCc1ccco1)Nc1ccc2nsnc2c1,-38*,-15%,-6%,?,-3%
CCCCNc1nc2c(c(=O)n(C)c(=O)n2C)n1CC(O)COc1ccccc1C (configuration not stated),.,-16%,-16%,1%,9%
O=C(O)c1ccc(N/N=C/c2ccncc2)cc1,1,-12%,.,.,.
CC(=O)Nc1ccc(S(=O)(=O)Oc2ccc(/C=C3\SC(N)=NC3=O)cc2)cc1,0,1%,-13%,-17%,25µM*
CCOc1ccc(N2Nc3n[nH]c(N)c3N2)cc1,2,-11%,?,13µM*,1%
Cc1cc(C)cc(N(CC(=O)NCc2ccc(F)cc2)C(=O)CCC(=O)Nc2ccccn2)c1,3,-6%,.,.,.
CCC(C)NC(=O)c1c(C)oc2ncn(CC(C)C)c(=O)c12 (configuration not stated),.,-17%,-17%,-8%,0%
Cc1cccc(N=C2NN=C(c3ccc4c(c3)OCCO4)CS2)c1,2,-12%,?,11µM*,-12%
COC(=O)CNC(=O)C1CCC(CNS(=O)(=O)c2cccc3nsnc23)CC1 (configuration not stated),.,-22%,.,.,.
CNc1nc(-c2ccc(C(=O)N(C)C)cc2)nc2ccccc12,1,.,.,.,.
O=C(NNc1c2ccccc2nc2ccccc12)c1ccc(O)cc1O,-1,-11%,13µM*[quencher],2.2µM*,8%
Cc1ccccc1-c1ccc2ncnc(NCc3cccs3)c2c1,1,.,.,.,.
Cn1ccnc1Sc1cc(NCCCO)c([N+](=O)[O-])c2nonc12,-4,-7%,?,4.5µM*,-13%
COc1ccc(-c2oc3ncn4nc(COc5cccc(C)c5C)nc4c3c2-c2ccc(OC)cc2)cc1,.,-16%,9%,1%,1%
CCOC(=O)c1c(-c2ccsc2)csc1N,-34*,0%,-25%,?,6%
CCOc1cc(C2Sc3ccccc3NC3=C2C(=O)c2ccccc23)ccc1O (configuration not stated),.,-19%,10µM*[quencher],10µM*,?
SMILES,FBPA coupling cs,USP1 inh,Tau fluor counter,Tau ThT inhib,Tau fibril FP
CCC[C@H](NC(=O)[C@H](CC(C)C)N(C)C(=O)CNC(=O)[C@@H](NC(=O)[C@H](Cc1ccccc1)NC(=O)[C@H](CCCCN)NC(=O)[C@@H](N)CC(=O)O)C(C)C)C(N)=O,1,.,.,.,.
CCOC(=O)c1c(C)oc2c1c(C=NCCO)c(O)c1ccccc12,-65*,?,?,13µM*,-5%
COCCN=c1scc(-c2cc(OC)ccc2OC)n1/N=C/c1c[nH]c2ccccc12,-5,-24%,7.9µM*[quencher],?,-10%
Cc1ccc(NS(=O)(=O)c2ccc3[nH]c4c(c3c2)CCCCCC4)cc1C,.,?,13µM*[quencher],1%,-1%
O=C(NC(=S)Nc1ccc(N2CCCCC2)cc1)c1cccs1,0,-11%,16µM*[quencher],13µM*,?
CCCCC1OC23CCCCC2C(C#N)(C#N)C1(C#N)C(=N)O3 (configuration not stated),-45*,-13%,1%,4%,7%
CC1=C(C(=O)N2CCOCC2)CC(CC(=O)NCc2ccco2)C(=O)N1Cc1ccccc1 (configuration not stated),.,8%,.,.,.
CC(=O)c1c(C)[nH]c(C2=NNC(=NCc3ccccc3)SC2)c1C,-17,-3%,-29%,?,1%
NC(=O)[C@@H]1[C@@H]2C(=O)N(c3ccc(F)cc3)C(=O)[C@@H]2[C@H]2C=Cc3ccccc3N21,-20,6%,-25%,14µM*,?
Cc1n[nH]c(C)c1Sc1ccccc1[N+](=O)[O-],-5,-12%,-8%,-4%,-2%
CCCCOC(=O)c1ccc(NC(=O)c2c(OC)cccc2OC)cc1,5,-15%,-17%,-9%,-4%
Cc1c(C(=O)N2CCC(C)CC2)c(S(=O)(=O)Nc2cccc(C#N)c2)c(C)n1C,.,-16%,-2%,-1%,4%
CCCCC(=O)OCc1cc(=O)n2nc(C3CC3)sc2n1,.,-7%,-8%,-8%,1%
O=C(Nc1ccc(F)cc1)Nc1nnc(COc2ccccc2F)s1,0,-19%,?,10%,14µM*
COc1ccc(CNc2nc(-c3ccc(N(C)C)cc3)nc3ccccc23)c(OC)c1,-37*,.,.,.,.
Cc1cccc(N2CCN(C(=O)CS(=O)(=O)c3cccc4nsnc34)CC2C)c1 (configuration not stated),.,-1%,-17%,-12%,-2%
Cc1ccc(N2C(S)=C(C#N)C(=O)NC23CCCCC3)cc1,5,-22%,-19%,?,?
CC1=NN(C(N)=S)C(=O)C1N=Nc1ccccc1O (configuration not stated),1,3%,.,.,.
Oc1cc2c(cc1O)C1c3ccc(O)c(O)c3OCC1(O)C2 (configuration not stated),-72*!,14%,?,4µM*,25µM*
N#C/C(=C/c1ccc([N+](=O)[O-])cc1)C(N)=O,1,-4%,-12%,?,-5%
COCCN(C(=O)c1snc(C(N)=O)c1N)C(C(=O)NC1CCCCC1)c1ccc(N(C)C)cc1 (configuration not stated),-1,-10%,.,.,.
CCOc1ccc(NC(=O)CC2Nc3ccccc3NC2=O)cc1 (configuration not stated),4,-14%,-21%,?,1%

# High-throughput results (PubChem)
